According to PubChem BioAssay (Tox21):
Results filed as inconclusive are left out. Calls of active or inactive are those of the source. Unless noted, calls come from the whole dose curve; as a rule, active = well fitted curve in the direction sought with a large enough effect in the repeat runs; inconclusive = weak or mixed curves; inactive = no such curve, though single readings can be large; an effect the other way counts as inactive or inconclusive.

How the values were obtained:
[1] = qHTS assay to identify small molecule agonists of the hypoxia (HIF-1) signaling pathway - cell viability counter screen (AID 1224844; calls by dose curve; note: nearly all actives have a fitted effect of over 50% in size)
Outline: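 HRE-bla ME-180 cells in medium with 0.5% dialyzed FBS were preincubated 5 hrs at 37C, exposed to compounds for 17 hrs, then viability was read as CellTiter-Glo luminescence after 30 min at room temperature, in the reporter wells.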

[2] = qHTS assay to identify small molecule agonists of H2AX (AID 1224845; active = well fitted activation curve with a large enough effect in the signal ratio in the repeat runs, not every such curve was filed as active; the % refers to the signal ratio)
Outline: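 Wild-type CHO-K1 cells, plated overnight, exposed 3hr at 37C to 15 concentrations (0.76% DMSO final). Lysed, then HTRF anti-pH2AX (S139) cryptate and anti-H2AX-d2 antibodies, 24 hr room temperature; 665/620 nm emission read.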

[3] = qHTS assay to identify small molecule agonists of the hypoxia (HIF-1) signaling pathway (AID 1224846; active = well fitted activation curve with a large enough effect in the signal ratio in the repeat runs, not every such curve was filed as active; the % refers to the signal ratio)
Outline: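 HRE-bla ME-180 cells (beta-lactamase reporter under hypoxia response element) were plated at 2,000 cells/well in medium with 0.5% dialyzed FBS, rested 5 hrs, then given compounds in DMSO for 17 hrs at 37C, 5% CO2. Reporter induction was read with CCF4-AM FRET substrate.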

[4] = qHTS assay to identify small molecule agonists of H2AX - cell viability counter screen (AID 1224847; calls by dose curve; note: top concentration of the series differs between compounds; nearly all actives have a fitted effect of over 30% in size)
Outline: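 Cytotoxicity counter screen in wild-type CHO-K1 cells: a 3 hr compound treatment at 37C across 15 concentrations, followed by CellTiter-Glo luminescence to gauge viable cells.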

[5] = qHTS RealTime-Glo MT Cell Viability Assay in HepG2 cells - 24 hour (AID 1224867); note: nearly all actives have a fitted effect of over 50% in size
Outline: (§1)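 HepG2 suspension premixed with RealTime-Glo reagents is plated at 600 cells per well and left 5 h at 37 C/5% CO2. Compounds in DMSO then go in, and bioluminescence reflecting viable cell number is recorded over 40 h.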

[6] = qHTS RealTime-Glo MT Cell Viability Assay in HEK293 cells - 32 hour (AID 1224868); note: top concentration of the series differs between compounds; nearly all actives have a fitted effect of over 50% in size
Outline: (§2)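 Reads taken at 0, 8, 16, 24, 32 and 40 h from the same wells. HEK293 cells (600/well) carried RealTime-Glo reagents from seeding, with compound added after a 5 h settle at 37 C.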

[7] = A CellTox Green Cytotoxicity Assay to monitor cytotoxicity in HEK293 cells - 0 hour (AID 1224869); note: nearly all actives have a fitted effect of over 50% in size
Outline: (§3)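 HEK293 cells premixed with CellTox Green dye were seeded at 600 cells/well and left 5 h at 37 C/5% CO2 before pin transfer of 23 nL compound in DMSO. Fluorescence from dye bound to dead-cell DNA was read during 40 h treatment.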

[8] = qHTS RealTime-Glo MT Cell Viability Assay in HepG2 cells - 40 hour (AID 1224870); note: nearly all actives have a fitted effect of over 50% in size
Outline: (§4)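 HepG2 cells (600/well) mixed with RealTime-Glo MT reagent, settled 5 h at 37 C/5% CO2 before compound addition. Nonlytic NanoLuc luminescence from viable-cell prosubstrate reduction read repeatedly during 40 h treatment at 37 C.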

[9] = A CellTox Green Cytotoxicity Assay to monitor cytotoxicity in HEK293 cells - 40 hour (AID 1224871); note: nearly all actives have a fitted effect of over 45% in size
Outline: as §3

[10] = qHTS RealTime-Glo MT Cell Viability Assay in HEK293 cells - 16 hour (AID 1224872)
Outline: as §2

[11] = qHTS RealTime-Glo MT Cell Viability Assay in HepG2 cells - 8 hour (AID 1224873); note: nearly all actives have a fitted effect of over 55% in size
Outline: as §4

[12] = qHTS RealTime-Glo MT Cell Viability Assay in HEK293 cells - 40 hour (AID 1224874); details: RealTime-Glo luminescence; max response: stronger effect = lower value; note: nearly all actives have a fitted effect of over 50% in size
Outline: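 HEK293 cells mixed with RealTime-Glo reagents (NanoLuc plus cell-permeant prosubstrate) at 600 cells/well, preincubated 5 h at 37 C/5% CO2, then given 23 nL compound in DMSO. Nonlytic luminescence from viable cells was read at 0, 8, 16, 24, 32 and 40 h.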

[13] = A CellTox Green Cytotoxicity Assay to monitor cytotoxicity in HEK293 cells - 24 hour (AID 1224875); note: nearly all actives have a fitted effect of over 45% in size
Outline: as §3

[14] = A CellTox Green Cytotoxicity Assay to monitor cytotoxicity in HepG2 cells - 16 hour (AID 1224876); note: nearly all actives have a fitted effect of over 45% in size
Outline: (§5)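 HepG2 cells were seeded together with the CellTox Green dye at 600 cells/well, left 5 h at 37 C/5% CO2, then given compounds in DMSO. Fluorescence from dye bound to dead-cell DNA was read repeatedly over 40 h of treatment at 37 C.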

[15] = qHTS RealTime-Glo MT Cell Viability Assay in HepG2 cells - 32 hour (AID 1224877); note: nearly all actives have a fitted effect of over 55% in size
Outline: as §1

[16] = A CellTox Green Cytotoxicity Assay to monitor cytotoxicity in HepG2 cells - 24 hour (AID 1224878); note: nearly all actives have a fitted effect of over 45% in size
Outline: as §5

[17] = A CellTox Green Cytotoxicity Assay to monitor cytotoxicity in HepG2 cells - 40 hour (AID 1224879); note: nearly all actives have a fitted effect of over 40% in size
Outline: as §5

[18] = qHTS assay to identify small molecule antagonists of the estrogen related receptor (ERR) signaling pathway from Tox21 library (AID 1224848); note: nearly all actives have a fitted effect of over 50% in size
Outline: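 Luminescent reporter read-out (ONE-Glo) from NTP's ERR cell line after 18 h treatment at 37 C with DMSO-dissolved Tox21 compounds; cells pre-plated 6 h beforehand at 2,000 per well.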

[19] = qHTS assay to identify small molecule agonists of the estrogen related receptor (ERR) signaling pathway from Tox21 library (AID 1224849; calls by dose curve; note: nearly all actives have a fitted effect of over 15% in size); details: ERR reporter cell line, ONE-Glo luciferase, 18 h; at 92.4 µM (top of the series) unless noted
Outline: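 ERR reporter cell line (NTP) seeded, rested 6 h at 37 C/5% CO2, then pinned with Tox21 compounds in DMSO. After 18 h at 37 C, ONE-Glo luciferase luminescence was read following 30 min at room temperature.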
% is set by controls: 0 for no effect and ±100 for the full control effect.

c1ccc(CN2CCNCC2)cc1
inactive: Potency [1] | Potency [2] | outcome [3] | Potency [4] | Potency [5] | Potency [6] | Potency [7] | Potency [8] | Potency [9] | Potency [10] | Potency [11] | max response [12] 3.29% | Potency [13] | Potency [14] | Potency [15] | Potency [16] | Potency [17]

CCN(C)N=O
inactive: Potency [1] | Potency [2] | outcome [3] | Potency [4] | Potency [5] | Potency [6] | Potency [7] | Potency [9] | Potency [10] | Potency [11] | max response [12] 2.13% | Potency [13] | Potency [14] | Potency [15] | Potency [16] | Potency [17]

CC(=O)[C@H]1CC[C@H]2[C@@H]3CC[C@H]4C[C@](C)(O)CC[C@]4(C)[C@H]3CC[C@]12C
inactive: Potency [1] | Potency [2] | outcome [3] | Potency [4] | Potency [18] | activity change, positive = activation [19] 9.6% [at 42.5 µM] | Potency [6] | Potency [7] | Potency [8] | Potency [9] | Potency [10] | Potency [11] | max response [12] -9.18% | Potency [13] | Potency [14] | Potency [15] | Potency [16] | Potency [17]

O=C(C(Cl)(Cl)Cl)C(Cl)(Cl)Cl
inactive: Potency [1] | Potency [2] | outcome [3] | Potency [4] | Potency [5] | Potency [6] | Potency [7] | Potency [8] | Potency [9] | Potency [10] | Potency [11] | max response [12] -7.45% | Potency [13] | Potency [15] | Potency [16] | Potency [17]

C#CCOC(C(=O)OCCN(C)C)(c1ccccc1)c1ccccc1
inactive: Potency [1] | Potency [2] | outcome [3] | Potency [4] | Potency [6] | Potency [7] | Potency [8] | Potency [9] | Potency [10] | Potency [11] | max response [12] -21.3% | Potency [13] | Potency [14] | Potency [15] | Potency [16] | Potency [17]

CC/C(=N\OC/C=C/Cl)C1=C(O)CC(C2CCOCC2)CC1=O (configuration not stated)
inactive: Potency [1] | Potency [2] | outcome [3] | Potency [4] | Potency [18] | activity change, positive = activation [19] 0.742% | Potency [5] | Potency [6] | Potency [7] | Potency [8] | Potency [9] | Potency [10] | Potency [11] | max response [12] 0.456% | Potency [13] | Potency [15] | Potency [16] | Potency [17]

O=C(O)c1ccccc1C(=O)Nc1cccc2ccccc12
inactive: Potency [1] | Potency [2] | outcome [3] | Potency [4] | Potency [5] | Potency [6] | Potency [7] | Potency [8] | Potency [9] | Potency [10] | Potency [11] | max response [12] 18.5% | Potency [13] | Potency [15] | Potency [16] | Potency [17]
